Our source for the outcome, max response and Potency values is PubChem BioAssay (NCATS).

Structures are written as SMILES. Records with an inconclusive call do not appear. Values without a mark were called inactive. Activity calls are given as the source filed them. The call rests on the fitted dose curve; in most records, active means well fitted inhibition curve with a large enough effect; inconclusive means small, poorly fitted or top-dose-only effect; inactive means flat fitted curve, though single readings scatter.

In one experiment the test system is CRL-7250. The experiment can be described thus: Cytotoxic Profiling of Annotated Libraries Using Quantitative High-Throughput Screening (AID 1296008). Further: potency means the concentration at half of the fitted maximal effect. On max response: on the % scale 0 is the no-effect control and ±100 the full control effect. The settings on record: Five cell lines viability, CellTiter-Glo ATP luminescence, 48-72 h; max response: stronger effect = lower value. In short, it runs like this:
(§1)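 Compounds were pin-transferred onto cells and incubated 48 or 72 hr at 37 degree Celsius, 95% humidity. CellTiter-Glo was added, plates sat 10 min at room temperature, then ATP-coupled luminescence was imaged as the viability read-out.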
In general terms: Cellular ATP, detected with luciferase, serves as a proxy for viable cell number.

The subject of the next experiment is HEK293. The experiment is described as above. Particulars: Five cell lines viability, CellTiter-Glo ATP luminescence, 48-72 h; max response: stronger effect = lower value. The gist of the method: as §1
For experiment [1], the system named is HaCat. Described as above. Particulars: Five cell lines viability, CellTiter-Glo ATP luminescence, 48-72 h; max response: stronger effect = lower value. In short, it runs like this: as §1
The subject of a further experiment is KB-3-1. The experiment is described as above. The settings on record: Five cell lines viability, CellTiter-Glo ATP luminescence, 48-72 h; max response: stronger effect = lower value. The gist of the method: as §1
The test system of the next experiment is NIH3T3. Described as above. Particulars: Five cell lines viability, CellTiter-Glo ATP luminescence, 48-72 h; max response: stronger effect = lower value. In short, it runs like this: as §1
The subject of experiment [2] is HACAT. The experiment can be described thus: qHTS assay to identify novel small-molecules to repurpose for Merkel cell carcinoma treatment (AID 1296009). Particulars: MCC and control cell lines, CellTiter-Glo viability, 72 h; at 44.8 µM (top of the series) unless noted. In short, it runs like this: (§2)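 Viability readout: ATP luminescence (CellTiter-Glo) after 72 hr drug exposure at 37 degree celsius. Dose-response format was 8 points for NPC and 11 points for MIPE; data normalized to in-plate controls.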
For orientation: In qHTS, concentration-response curves come from the screen itself.

A further experiment has as its system HEK293T. The experiment is described as above. The settings on record: MCC and control cell lines, CellTiter-Glo viability, 72 h; series mostly up to 44.8 µM. In short, it runs like this: as §2
Further: nearly all actives have a fitted effect of over 60% in size.

`COC1CCCC/C(C)=C/C2C=C(C)C(C)C3C(CC(C)C)NC(=O)C23C(=O)C1` (stereo not given): the result in the experiment on CRL-7250, in the experiment with HEK293, with HaCat [1] and in the experiment on NIH3T3 was inactive. For the same compound, in the experiment on KB-3-1, the max response is 5.18%. The outcome in the experiment with HACAT [2] was “inactive [at 17.4 µM]”. Also, the Potency entry in the experiment with HEK293T was “inactive”.
In the case of `Cc1cccc(-c2[nH]c(CNc3ccccc3F)nc2-c2ccc3ncnn3c2)n1`, the outcome with CRL-7250, in the experiment on HEK293, in the experiment on HaCat [1] and with HACAT [2] was inactive. In the experiment on KB-3-1, the max response is 6.62%. Moreover, the Potency with NIH3T3 is 7.31 µM (active). In addition, in the experiment on HEK293T, the Potency result is “inactive”.
Take `COc1ccc(C(=O)O[C@H]2CC(C)=CC[C@@]3(C)[C@@H](OC(C)=O)C[C@@](O)(C(C)C)[C@H]23)cc1`: the max response with CRL-7250 is -4.18%; in the experiment with KB-3-1 it was 7.38%. The outcome in the experiment with HEK293, in the experiment on HaCat [1] and in the experiment on NIH3T3 was inactive. In addition, the outcome in the experiment on HACAT [2] is “inactive [at 17.4 µM]”. In addition, the Potency result in the experiment on HEK293T is “inactive”.
For `CCC(C)(O)C(O)C(=O)OCc1ccc(O[C@@H]2O[C@H](CO)[C@@H](O)[C@H](O)[C@H]2O)c(OC)c1` (stereo not given in full), the max response was 0.769% in the experiment with CRL-7250 and 4.31% in the experiment with KB-3-1. Also, the call in the experiment on HEK293, with HaCat [1] and in the experiment with NIH3T3 was inactive. Also, the outcome with HACAT [2] was “inactive [at 17.4 µM]”. Further, the Potency entry with HEK293T was “inactive”.
On to `O=C(O)CCc1cccc(O[C@@H]2O[C@H](CO)[C@@H](O)[C@H](O)[C@H]2O)c1O`, for which the compound was called inactive in the experiment on CRL-7250, with HEK293, in the experiment on HaCat [1], in the experiment on KB-3-1, with NIH3T3 and in the experiment on HACAT [2]. For the same compound, the Potency entry in the experiment on HEK293T is “inactive”.
With `O=C(O)c1cc(O[C@@H]2O[C@H](CO[C@@H]3OC[C@@H](O)[C@H](O)[C@H]3O)[C@@H](O)[C@H](O)[C@H]2O)c2ccccc2c1O`, the max response in the experiment on CRL-7250 is 3.92%; in the experiment on NIH3T3 it was -7.85%. In addition, the compound was classed as inactive in the experiment on HEK293, in the experiment with HaCat [1] and in the experiment with KB-3-1. Further, the outcome with HACAT [2] is “inactive [at 17.4 µM]”. The Potency entry in the experiment on HEK293T is “inactive”.
As to `CC(=O)NC(CCC(=O)O)C(=O)NCCc1ccc(O)cc1` (stereo not given), the compound was called inactive in the experiment on CRL-7250, in the experiment on HEK293, in the experiment with HaCat [1], in the experiment with KB-3-1, in the experiment on NIH3T3 and with HACAT [2]. In the experiment on HEK293T, the Potency result is “inactive”.
For the compound `CC1(C)CC[C@]2(C(=O)O)CC[C@]3(C)C(=CCC4[C@@]5(C)C[C@H](O)[C@H](O[C@@H]6OC[C@H](O)[C@H](O)[C@H]6O)[C@@](C)(CO)C5CC[C@]43C)[C@@H]2C1` (stereo not given in full), the outcome in the experiment on CRL-7250, with HEK293, in the experiment with HaCat [1] and in the experiment on KB-3-1 was inactive. In addition, the max response in the experiment with NIH3T3 was 2.89%. Further, the outcome in the experiment on HACAT [2] was “inactive [at 17.4 µM]”. The Potency result in the experiment with HEK293T is “inactive”.
As to `C[C@]12CC[C@@H]3c4ccc(O[C@@H]5O[C@H](C(=O)O)[C@@H](O)[C@H](O)[C@H]5O)cc4CC[C@H]3[C@@H]1CCC2=O`, the max response with CRL-7250 was -0.486%. The result with HEK293, in the experiment on HaCat [1], in the experiment on KB-3-1, in the experiment on NIH3T3 and with HACAT [2] was inactive. Also, the Potency entry with HEK293T was “inactive”.
Turning to `Clc1ccc2c(c1)C1=NCCN1c1c(-c3noc(C4CC4)n3)ncn1-2`, the result in the experiment with CRL-7250, with HEK293, in the experiment with HaCat [1], in the experiment on KB-3-1, in the experiment with NIH3T3 and in the experiment with HACAT [2] was inactive. Besides, in the experiment with HEK293T, the Potency result is “inactive”.
With `C[C@H]1[C@H](C)CC[C@]2(C(=O)O[C@@H]3O[C@H](CO)[C@@H](O)[C@H](O)[C@H]3O)CC[C@]3(C(=O)O)C(=CCC4[C@@]5(C)CC[C@H](O[C@@H]6O[C@H](CO)[C@@H](O)[C@H](O)[C@H]6O)C(C)(C)C5CC[C@]43C)[C@H]12` (stereo not given in full), the max response is 3.01% in the experiment on CRL-7250, 2.34% with KB-3-1 and -5.27% in the experiment with NIH3T3. Besides, the compound was classed as inactive in the experiment on HEK293 and in the experiment on HaCat [1]. Moreover, the outcome in the experiment on HACAT [2] and with HEK293T was “inactive [at 9.27 µM]” each time.
Consider `COc1cc(C2c3cc(O)c(OC)cc3CC(CO)C2CO)ccc1O` (stereo not given), for which the compound was called inactive in the experiment with CRL-7250, in the experiment with HEK293, in the experiment on HaCat [1], with KB-3-1, in the experiment with NIH3T3 and in the experiment with HACAT [2]. For the same compound, the Potency entry in the experiment on HEK293T is “inactive”.
`COC(=O)C1=COC(OC2OC(CO)C(O)C(O)C2O)C2C1CC(OC(=O)C(O)CC(=O)O)C2C` (stereo not given): in the experiment on CRL-7250, the max response was -2.72%. The call in the experiment on HEK293, with HaCat [1], with KB-3-1 and in the experiment on NIH3T3 was inactive. Besides, in the experiment with HACAT [2], the outcome was “inactive [at 17.4 µM]”. Moreover, the Potency result with HEK293T is “inactive”.
In the case of `C=C[C@](C)(CC/C=C(\C)C(=O)O)O[C@@H]1OC[C@H](O)[C@H](O)[C@H]1O`, the max response in the experiment on CRL-7250 is -0.0118%; in the experiment with KB-3-1, 3.33%; in the experiment with NIH3T3, 2.21%. Besides, the compound was classed as inactive with HEK293, in the experiment on HaCat [1] and in the experiment on HACAT [2]. Besides, the Potency result in the experiment with HEK293T was “inactive”.
Take `C=CC(C)(O)CC/C=C(/C)C(=O)OC1C(OC2OCC(OC3OC(CO)C(O)C(O)C3O)C(OC3OCC(O)C(OC4OC(C)C(O)C(O)C4O)C3O)C2O)COC(OC(=O)C23CCC(C)(C)CC2C2=CCC4C5(C)CCC(OC6OC(CO)C(OC7OC(CO)C(O)C(OC8OCC(O)C(O)C8O)C7O)C(O)C6O)C(C)(C)C5CCC4(C)C2(C)CC3O)C1O` (stereo not given): the compound was classed as inactive with CRL-7250, with HEK293, in the experiment on HaCat [1] and in the experiment with NIH3T3. The max response with KB-3-1 was -5.7%. Further, the outcome in the experiment on HACAT [2] and in the experiment with HEK293T was “inactive [at 4.96 µM]” throughout.
